From PubChem BioAssay
VCAM1 TNFa inh = reduces TNF alpha induced VCAM1 expression in HUVEC; HUVEC TNFa-induced VCAM-1 immunofluorescence, high-content imaging; 0.48% of 95,000 active; inhibition, % at 2 µM; AID 802;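 active means inhibition above the batch mean plus 3 SD, with images confirmed as a hit by eye, cut at about 37% in these data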
E-sel TNF inh = TNF alpha driven E-selectin expression inhibition | inhibition, % at 2 µM | HUVEC TNFa-induced E-selectin immunofluorescence, high content | AID 1246 | 0.71% of 120,000 active;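 active means inhibition above the batch mean plus 3 SD, and confirmed as a hit on visual image review, cut at about 43% in these data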
TNFa cytotox = toxic to HUVEC cells under TNF alpha stimulation | cell count reduction, % at 2 µM | 0.17% of 93,000 active | AID 848 | HUVEC TNFalpha-stimulated, Hoechst cell count, imaging;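 active means cell count reduction exceeding the screen mean by over 5 SD, scaled to untreated wells per plate, cut at about 78% in these data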;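 further: cells counted after 24 h of TNF alpha exposure following the 1 h pretreatment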
NFkB transloc pot = enhances IL-1B driven NFkB nuclear translocation. HUVEC IL-1B NFkB p65 nuclear translocation imaging. activation, % at 2 µM. 0.3% of 94,000 active;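 active means activation above 40%, about the mean plus 3 SD, also judged a hit on visual image review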;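 further: percent activation is computed from the nuclear over cytoplasmic p65 intensity ratio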
HUVEC tox IL1B = toxic to HUVEC cells under IL-1B stimulation; AID 845; HUVEC cell count loss, Hoechst imaging, IL-1B stimulated; 0.41% of 94,000 active; cell count reduction, % at 2 µM;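 active means cell count reduction more than 3 SD above the screen-wide mean, cut at about 70% in these data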
NFkB transloc inh = blocks IL-1B driven NFkB nuclear translocation in HUVEC cells. inhibition, % at 2 µM. HUVEC IL-1B NFkB p65 nuclear translocation imaging. 0.43% of 94,000 active;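 active means inhibition above about 30% together with a positive call from visual inspection of the well image, limit read from the data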;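 further: nuclear over cytoplasmic p65 intensity ratio measured by imaging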
Numbers stand for hits. In the library only some 1.7% were active in any assay of this set; here they are far more common.

Results for Cc1cccc(-n2c(C)cc(C)c(C#N)c2=O)c1 ?
E-sel TNF inh: inactive

Results for c1nc(NCCN2CCOCC2)c2sc3nc(N4CCOCC4)c4c(c3c2n1)CCC4 ?
E-sel TNF inh: 66

Results for CCCC(c1nnnn1Cc1ccccc1)N1CCC(C(N)=O)CC1 (stereo not drawn) ?
VCAM1 TNFa inh: inactive; E-sel TNF inh: inactive; TNFa cytotox: inactive; NFkB transloc pot: inactive; HUVEC tox IL1B: inactive; NFkB transloc inh: inactive

Results for CCOC(=O)c1cnc2ccc(C)cc2c1Nc1ccc(N2CCOCC2)cc1 ?
VCAM1 TNFa inh: inactive; E-sel TNF inh: 99.8; TNFa cytotox: inactive; NFkB transloc pot: inactive; HUVEC tox IL1B: inactive; NFkB transloc inh: inactive

What do the screens show for `COc1ccc2[nH]c(C)c(CCN3C(=O)C4C5C=CC(C5)C4C3=O)c2c1` (stereo not drawn)?
VCAM1 TNFa inh: inactive; E-sel TNF inh: 70; TNFa cytotox: inactive; NFkB transloc pot: inactive; HUVEC tox IL1B: inactive; NFkB transloc inh: inactive

What do the screens show for `CCOC(=O)CNC(=O)CSc1nnc(SCC(=O)NCC(=O)OCC)s1`?
VCAM1 TNFa inh: inactive; E-sel TNF inh: inactive; TNFa cytotox: inactive; NFkB transloc pot: 54; HUVEC tox IL1B: inactive; NFkB transloc inh: inactive

What do the screens show for `COC(=O)c1cn(NC(=O)c2ccccc2[N+](=O)[O-])c(=O)c2ccccc12`?
E-sel TNF inh: inactive

How did CC(C)(C)C1C/C(=C/c2ccccn2)C(=O)/C(=C/c2ccccn2)C1 (stereo not drawn) do in these assays?
E-sel TNF inh: 100

Results for COc1cc(Cl)c(C)cc1NC(=O)CSc1ccc(NC(C)=O)cc1 ?
E-sel TNF inh: inactive

Results for COc1ccc(CCNC(=O)CSc2ccc(Br)cc2)cc1OC ?
E-sel TNF inh: inactive

Results for O=C(Cc1ccc(-c2ccccc2)cc1)NCCN1CCOCC1 ?
E-sel TNF inh: 94.9

What do the screens show for `S=C(Nc1ccccc1Cl)N(CCN1CCCCC1)Cc1ccco1`?
E-sel TNF inh: inactive

What do the screens show for `CC12CCC(C(=O)N(CSC(=S)N/N=C\c3ccccc3Cl)C1=O)C2(C)C` (stereo not drawn)?
VCAM1 TNFa inh: inactive; E-sel TNF inh: inactive; TNFa cytotox: inactive; NFkB transloc pot: inactive; HUVEC tox IL1B: 95; NFkB transloc inh: 100

Results for CCCCn1c2nc3ccccc3nc2c2c(=O)n(-c3ccccc3)cnc21 ?
E-sel TNF inh: 92

How did CCn1c(=O)cc(SCC(=O)N2CCN(C3CCCCC3)CC2)c2ccccc21 do in these assays?
VCAM1 TNFa inh: inactive; E-sel TNF inh: 67; TNFa cytotox: inactive; NFkB transloc pot: inactive; HUVEC tox IL1B: inactive; NFkB transloc inh: inactive

Results for COCCCNC(=O)c1nc2c(nnn2Cc2cc(C)ccc2C)c(=O)[nH]1 ?
VCAM1 TNFa inh: inactive; E-sel TNF inh: inactive; TNFa cytotox: inactive; NFkB transloc pot: 40.9; HUVEC tox IL1B: 93.3; NFkB transloc inh: inactive

How did CCCOc1cccc(C(=O)Nc2cccnc2)c1 do in these assays?
VCAM1 TNFa inh: inactive; TNFa cytotox: inactive; NFkB transloc pot: 40.1; HUVEC tox IL1B: inactive; NFkB transloc inh: inactive

Results for CC(/C=N/NC(=O)c1ccco1)=C\c1ccccc1 ?
E-sel TNF inh: inactive

How did Cc1c(Cl)c([N+](=O)[O-])nn1CC(=O)NC(C)C1CC2CCC1C2 (stereo not drawn) do in these assays?
VCAM1 TNFa inh: inactive; E-sel TNF inh: inactive; TNFa cytotox: inactive; NFkB transloc pot: inactive; HUVEC tox IL1B: inactive; NFkB transloc inh: inactive

Results for Cn1nnnc1SCc1nnc(-c2ccc(Cl)cc2)o1 ?
VCAM1 TNFa inh: inactive; E-sel TNF inh: 63; TNFa cytotox: inactive; NFkB transloc pot: inactive; HUVEC tox IL1B: inactive; NFkB transloc inh: inactive

Results for CCOC(=O)CSc1nnc(Cc2ccccc2)n1CC1CCCO1 (stereo not drawn) ?
VCAM1 TNFa inh: inactive; E-sel TNF inh: inactive; TNFa cytotox: inactive; NFkB transloc pot: 52; HUVEC tox IL1B: inactive; NFkB transloc inh: inactive

How did Cc1ccc(Cl)c(NC(=O)COC(=O)c2ccccc2C(=O)c2ccc(Cl)c([N+](=O)[O-])c2)c1Cl do in these assays?
E-sel TNF inh: 98.2

Results for c1ccc(-c2csc(Nc3ccc4c(c3)OCCO4)n2)cc1 ?
VCAM1 TNFa inh: inactive; E-sel TNF inh: inactive; TNFa cytotox: inactive; NFkB transloc pot: inactive; HUVEC tox IL1B: inactive; NFkB transloc inh: 44
